# Assay results as given in PubChem BioAssay (NCATS).
# Inconclusive results are not listed. Where a call stands in place of a potency, no number is given. Calls of active or inactive are those of the source. Calls follow the shape of the dose curve; as a rule, active = well fitted curve in the direction sought with a large enough effect; inconclusive = small, poorly fitted or top-dose-only effect, or another doubt; inactive = no such curve, though single readings can be large; an effect the other way counts as inactive or inconclusive.
# Legend:
# [1] = system: Zika virus NS2B-NS3 protease (linked construct); assay: Primary screen NINDS Rhodamine qHTS for Zika virus inhibitors (AID 1347160); also: nearly all actives have a fitted effect of over 55% in size; also: potency is read from the fitted curve at half-maximal effect
# How it was run: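 Rhodamine110-peptide cleavage (1.5 µM substrate) by 25 nM linked NS2B-NS3 enzyme at pH 8.0 (Tris, Tween 20), after 15 min RT preincubation with compounds; 15-min fluorescence change normalized to controls and Hill-fitted.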
# [2] = molecular target: Calcium and integrin-binding protein 1 (Homo sapiens) (UniProt Q99828); assay: Primary qHTS for Identification of Calcium Integrin Binding Protein 1 (CIB1) Competitor (AID 1508620);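 also: GST tagged CIB1 binding a fluorescein labelled alphaIIb integrin peptide tracer; top concentration of the series differs between compounds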
# How it was run: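 Fluorescence polarization competition: GST-tagged CIB1 (1 uM final) preincubated with compound 15 min at room temperature, then FITC-labelled alphaIIb peptide (100 nM final) added. After 15 min at room temperature, polarization read at Ex 480/Em 540.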
# [3] = Primary qHTS for inhibitors of nuclear receptor binding SET domain protein 2 (NSD2) in an isogenic RCH-ACV NSD2 p.E1099K mutant (9B) (AID 1645876); also: potency is read from the fitted curve at half-maximal effect; nearly all actives have a fitted effect of over 70% in size
# [4] = Primary qHTS for inhibitors of nuclear receptor binding SET domain protein 2 (NSD2) in an RCH-ACV wild type WT cells (2C) (AID 1645877); also: potency is read from the fitted curve at half-maximal effect; nearly all actives have a fitted effect of over 70% in size
# [5] = molecular target: Phospholipid hydroperoxide glutathione peroxidase GPX4 (Homo sapiens) (UniProt P36969); assay: Primary qHTS Assay for Inhibitors of Recombinant Selenoprotein Glutathione Peroxidase 4 (GPX4) (AID 1845192); conditions: outcome: dose series up to 50 µM unless noted; also: nearly all actives have a fitted effect of over 65% in size; also: potency is read from the fitted curve at half-maximal effect
# How it was run: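 Steps: GPX4 plus compound, 30 min RT; add GR/GSH/NADPH master mix; start with cumene hydroperoxide; read 340/450 nm fluorescence at 0 and 15 min. Finals were 200 nM GPX4, 1 mM GSH, 0.5 mM CHP, 0.5 mM NADPH, 100 nM GR.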
# [6] = molecular target: Luciferin 4-monooxygenase (Photinus pyralis) (UniProt P08659); assay: Primary firefly luciferase (FLuc) qHTS assay for identification of artifact compounds. (AID 1845220); also: nearly all actives have a fitted effect of over 60% in size
# How it was run: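 Enzymatic FLuc inhibition assay: compounds pre-exposed to luciferin/ATP (10 uM each) for 15 min, then purified P. pyralis enzyme at 10 nM added. Read-out: luminescence at 5 min.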
# [7] = Primary fluorescence-based thiol-reactive (MSTI) qHTS assay for identification of artifact compounds. (AID 1845221); also: nearly all actives have a fitted effect of over 65% in size; also: potency is read from the fitted curve at half-maximal effect
# How it was run: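 MSTI probe at 4 uM final in 2% DMSO/PBS pH 7.4; compounds, 1 h at room temperature in dark. Fluorescence Ex/Em 525/598 nm, normalised to Acetyl-MSTI and MSTI, fitted to 4-parameter Hill.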
# [8] = system: Nanoluciferase (engineered Oplophorus gracilirostris luciferase); assay: Primary Nanoluciferase (NLuc) qHTS assay for identification of artifact compounds. (AID 1845222);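 also: NLuc secreted into diluted conditioned medium of S16 cells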
# How it was run: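 S16 cell supernatant NLuc, 1:55; cpds qHTS; 15 min RT dark; Nano-Glo substrate 1:100, 5 min; luminescence; Hill fit of % inhibition.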
# [9] = Primary redox qHTS assay for identification of artifact compounds. (AID 1845223)
# How it was run: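 Redox-cycling detection via DTT (250 uM final) oxidation coupled to Amplex Red (25 uM)/HRP (250 mU/mL) in HBSS. 15 min preincubation plus 30 min after DTT, room temperature. Ex/Em 525/598 nm; 4-parameter Hill fit against DMSO and 10 uM DA3003.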
# [10] = system: C33A; assay: Primary qHTS to identify gynecologic anti-cancer compounds using libraries of approved drugs and bioactive compounds (AID 1345084); conditions: Gynecologic cancer cell panel viability, ATPlite luminescence, 48 h; series mostly up to 57.5 µM; also: nearly all actives have a fitted effect of over 55% in size; also: potency is read from the fitted curve at half-maximal effect
# How it was run: (§1)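 Cells, 1,000 per well, plated 16 h, then exposed 48 h at 37 C to compounds. Viability by ATPlite luminescence after 15 min at room temperature.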
# [11] = system: Es-2; assay: as above; conditions: Gynecologic cancer cell panel viability, ATPlite luminescence, 48 h; series mostly up to 57.5 µM
# How it was run: as §1
# [12] = system: HeLa; assay: as above; conditions: Gynecologic cancer cell panel viability, ATPlite luminescence, 48 h; series mostly up to 57.5 µM
# How it was run: as §1
# [13] = system: Hek293T; assay: as above; conditions: Gynecologic cancer cell panel viability, ATPlite luminescence, 48 h, control line for the selectivity index; series mostly up to 57.5 µM
# How it was run: as §1
# [14] = system: JEG-3; assay: as above; conditions: Gynecologic cancer cell panel viability, ATPlite luminescence, 48 h; series mostly up to 57.5 µM
# How it was run: as §1
# [15] = system: Tov-21-G; assay: as above; conditions: Gynecologic cancer cell panel viability, ATPlite luminescence, 48 h; series mostly up to 57.5 µM
# How it was run: as §1
# [16] = molecular target: Glutathione peroxidase 1 (Homo sapiens) (UniProt P07203); assay: Primary qHTS Assay for Inhibitors of Recombinant Selenoprotein Glutathione Peroxidase 1 (GPX1) (AID 1845191); also: nearly all actives have a fitted effect of over 65% in size
# How it was run: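 GR-coupled readout: NADPH consumption tracked by fluorescence, ex 340/em 450 nm, at t=0 and after 15 min at RT. Final mix 10 nM GPX1, 1 mM GSH, 0.5 mM CHP, 0.5 mM NADPH, 100 nM GR, 0.01% BSA, following 30 min enzyme–compound preincubation.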
# [17] = system: CASKI; assay: Primary qHTS to identify gynecologic anti-cancer compounds using libraries of approved drugs and bioactive compounds (AID 1345084); conditions: Gynecologic cancer cell panel viability, ATPlite luminescence, 48 h; series mostly up to 57.5 µM; also: nearly all actives have a fitted effect of over 55% in size; also: potency is read from the fitted curve at half-maximal effect
# How it was run: as §1
# [18] = system: OV90; assay: as above; conditions: Gynecologic cancer cell panel viability, ATPlite luminescence, 48 h; series mostly up to 57.5 µM
# How it was run: as §1
# [19] = system: Tov112D; assay: as above; conditions: Gynecologic cancer cell panel viability, ATPlite luminescence, 48 h; series mostly up to 57.5 µM
# How it was run: as §1
# Calcium and integrin-binding protein 1 (Homo sapiens), sequence (Q99828 whole entry, looked up): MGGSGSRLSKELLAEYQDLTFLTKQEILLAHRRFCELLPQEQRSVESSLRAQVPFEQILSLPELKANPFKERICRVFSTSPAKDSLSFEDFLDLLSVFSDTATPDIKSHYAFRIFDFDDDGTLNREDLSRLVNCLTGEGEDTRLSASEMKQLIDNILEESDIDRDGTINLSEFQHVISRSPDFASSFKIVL
# Phospholipid hydroperoxide glutathione peroxidase GPX4 (Homo sapiens), sequence (P36969 whole entry, looked up): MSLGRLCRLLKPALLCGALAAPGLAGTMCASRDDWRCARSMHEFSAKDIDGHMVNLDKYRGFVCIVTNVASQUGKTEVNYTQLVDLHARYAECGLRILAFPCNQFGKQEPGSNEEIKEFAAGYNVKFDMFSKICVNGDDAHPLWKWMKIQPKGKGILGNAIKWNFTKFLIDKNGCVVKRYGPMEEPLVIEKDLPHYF
# Glutathione peroxidase 1 (Homo sapiens), sequence (P07203 whole entry, looked up): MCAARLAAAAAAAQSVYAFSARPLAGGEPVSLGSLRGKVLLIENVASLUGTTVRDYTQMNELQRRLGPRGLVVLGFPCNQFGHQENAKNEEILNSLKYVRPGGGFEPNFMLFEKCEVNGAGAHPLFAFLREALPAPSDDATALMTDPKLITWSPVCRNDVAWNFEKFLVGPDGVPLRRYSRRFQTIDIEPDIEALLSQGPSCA
Structure (SMILES),Potency [1],outcome [2],Potency [3],Potency [4],Potency [5],Potency [6],Potency [7],Potency [8],Potency [9],Potency [10],Potency [11],Potency [12],Potency [13],Potency [14],Potency [15],Potency [16],Potency [17],Potency [18],Potency [19]
CCN1CCN(Cc2ccc(-c3cc4c(NC(C)c5ccccc5)ncnc4[nH]3)cc2)CC1 (centres undefined),inactive,inactive,4.59 µM (active),5.78 µM (active),14.3 µM (active),inactive,inactive,inactive,inactive,inactive,inactive,inactive,inactive,inactive,4.47 µM (active),,,,
CCCCn1ccc(N2CCC(c3ccccc3)CC2)c(Cl)c1=O,inactive,inactive,23 µM (active),18.3 µM (active),inactive,,inactive,inactive,inactive,,28.2 µM (active),,31.6 µM (active),,28.2 µM (active),inactive,,,
C=C(C)[C@@H]1CC[C@]2(C(=O)O)CC[C@]3(C)C(CCC4[C@@]5(C)C[C@@H](O)[C@H](O)C(C)(C)C5CC[C@]43C)C12 (some centres undefined),inactive,inactive,,,inactive,inactive,inactive,inactive,inactive,inactive,inactive,inactive,inactive,inactive,inactive,inactive,inactive,inactive,inactive
C=C1/C(=C/C=C2\CCC[C@]3(C)[C@@H]([C@H](C)/C=C/C(=O)C4CC4)CC[C@@H]23)C[C@@H](O)C[C@@H]1O,inactive,inactive,16.3 µM (active),23 µM (active),inactive,inactive,inactive,inactive,,inactive,inactive,inactive,inactive,inactive,inactive,inactive,inactive,inactive,inactive
COc1cc(O)c(C(=O)CCc2ccc(O)cc2)c(O[C@@H]2O[C@H](CO)[C@@H](O)[C@H](O)[C@H]2O)c1,,,,,inactive,inactive,9.22 µM (active),inactive,inactive,inactive,,inactive,,inactive,inactive,inactive,inactive,inactive,inactive
C[C@@H](c1nc(-c2ccc(C#N)cc2)cs1)[C@](O)(Cn1cncn1)c1cc(F)ccc1F,inactive,,8.17 µM (active),11.5 µM (active),inactive,inactive,inactive,inactive,inactive,inactive,inactive,inactive,inactive,inactive,inactive,inactive,inactive,inactive,inactive
O=C(NCc1ccc(Oc2ccccc2)cc1)c1nc(-c2cc(Br)c(O)c(Br)c2)no1,2.51 µM (active),,,20.5 µM (active),inactive,inactive,0.423 µM (active),inactive,,inactive,inactive,inactive,inactive,inactive,inactive,inactive,inactive,inactive,inactive
CC1CCC2C(=CCC(O)C2(C)C)C1(C)Cc1c(O)cc(CO)c(C=O)c1O (centres undefined),inactive,inactive,,,inactive,inactive,inactive,inactive,,inactive,inactive,inactive,inactive,inactive,inactive,,inactive,inactive,inactive
COc1cc(O)ccc1OCCNCC(O)COc1cccc2[nH]c3ccccc3c12 (centres undefined),inactive,inactive,20.5 µM (active),20.5 µM (active),inactive,inactive,,inactive,inactive,inactive,inactive,inactive,inactive,inactive,inactive,inactive,inactive,inactive,inactive
CCN(CC)c1ccc(C(=C2C=CC(=[N+](CC)CC)C=C2)c2cc(S(=O)(=O)O)ccc2S(=O)(=O)[O-])cc1,,inactive,,,inactive,,,,,10 µM (active),28.2 µM (active),,12.6 µM (active),,25.1 µM (active),inactive,,12.6 µM (active),
Cc1ccc2c(Nc3ccc(Cl)cc3)nccc2c1Nc1ncccc1-c1ncnc2nc[nH]c12,inactive,inactive,18.4 µM (active),20.6 µM (active),inactive,inactive,,inactive,inactive,inactive,,inactive,inactive,inactive,,inactive,,5.01 µM (active),
CC(C)[C@@H](C)/C=C/[C@@H](C)[C@H]1CC[C@H]2C3=CC=C4C[C@@H](O)CC[C@]4(C)C3=CC[C@]12C,inactive,inactive,,,inactive,inactive,inactive,inactive,,inactive,inactive,inactive,inactive,inactive,inactive,inactive,inactive,inactive,inactive
Cc1ccc(C2(COC(=O)C(C)C)CO2)c(OC(=O)C(C)C)c1 (centres undefined),inactive,inactive,,,inactive,inactive,inactive,inactive,inactive,inactive,inactive,inactive,inactive,inactive,inactive,inactive,inactive,inactive,inactive
COc1ccc2c(c1)C[C@H](C(=O)Nc1ccc(-c3cn[nH]c3)cc1OCCN(C)C)CO2,inactive,,0.291 µM (active),0.164 µM (active),inactive,inactive,inactive,inactive,inactive,inactive,inactive,,inactive,inactive,inactive,inactive,inactive,inactive,inactive
